Assay outcomes: PubChem, National Center for Advancing Translational Sciences (NCATS)
GLP1R inv ag – GLP-1 receptor (human) inverse agonism. P43220. AID 624417. HEK293 GLP-1R CRE-luciferase, luminescence, 24 h; GLP-1R form is constitutively active. 1.6% of 410,000 active. Potency, µM (titrated, usually from 38.3 µM), without a hit: at the top dose activity change, negative = inhibition, actives largely listed as inhibitors; note: % is set by controls: 0 for no effect and ±100 for the full control effect; nearly all actives have a fitted effect of over 55% in size
Target sequence (P43220 whole entry, looked up): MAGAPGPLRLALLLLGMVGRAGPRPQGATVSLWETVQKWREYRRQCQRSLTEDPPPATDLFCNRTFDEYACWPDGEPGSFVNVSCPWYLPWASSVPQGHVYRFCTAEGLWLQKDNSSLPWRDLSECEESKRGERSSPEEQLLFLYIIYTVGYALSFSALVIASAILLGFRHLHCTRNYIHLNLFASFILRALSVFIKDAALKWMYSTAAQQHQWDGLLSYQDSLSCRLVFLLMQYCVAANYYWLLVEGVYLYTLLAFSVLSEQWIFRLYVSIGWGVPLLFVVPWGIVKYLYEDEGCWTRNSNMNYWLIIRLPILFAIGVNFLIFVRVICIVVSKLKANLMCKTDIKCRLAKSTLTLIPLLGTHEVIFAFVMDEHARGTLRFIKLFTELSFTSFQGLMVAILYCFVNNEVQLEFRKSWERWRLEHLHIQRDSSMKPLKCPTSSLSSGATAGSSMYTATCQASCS
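HEK293 cells stably co-expressing constitutively active GLP-1R and a cAMP-responsive luciferase reporter were seeded in DMEM with 10% Nu serum, given compounds after 12 h, and incubated 24 h at 37 deg C. Luminescence was then read.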
GLP-1R agonist – agonists of human GLP-1 receptor | 0.007% of 380,000 active | Potency, µM (highest dose often 45.6 µM), for inactives: top-dose activation, most hits filed as activators | HEK293 GLP-1R CRE-luciferase, luminescence, 4-6 h; cells express a hypersensitive GLP-1R form; note: % of control where 0% means no effect
HEK293 tox – cytotoxicity counter-screen for GLP-1 receptor inverse agonists; HEK293 cAMP-luciferase reporter cells, luminescence, 24 h; Potency, µM (highest dose often 38.3 µM), inactives show at the highest dose activity change, negative = inhibition, most hits filed as inhibitors; 0.13% of 410,000 active; AID 624418;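 note: loss of luciferase light is scored as toxicity; % is set by controls: 0 for no effect and ±100 for the full control effect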
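A 23 nL compound transfer followed 12 hours of cell culture at 37 deg C; exposure then lasted 24 hr. Luciferase assay detection reagent was dispensed and plates read for luminescence after a 12 min room-temperature wait.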
Mito fusion yeast – mitochondrial division inhibition or fusion activation; Potency, µM (doses to about 46.1 µM), without a hit: at the top dose growth rescue (activation), most hits filed as activators; S. cerevisiae fusion-defective mutant growth rescue, CellTiterGlo 48 h; 0.23% of 320,000 active; note: % of control where 0% means no effect; nearly all actives have a fitted effect of over 45% in size
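Growth-rescue viability read-out: after 48 h at the non-permissive 37C in glycerol/ethanol YPEG, yeast mitochondrial fusion mutants are measured by CellTiterGlo luminescence; compounds (23 nl pinned per well) restoring growth score as division inhibitors or fusion activators.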
BRCA1 expr act – BRCA1 expression activation; MCF7-BRCA1-FFLuc reporter, luminescence, 48 h; response scale: scaled: vehicle 0%, 10 µM genistein 100%; Potency, µM (top dose mostly 46.1 µM), for the others: top-dose activation, most hits filed as activators; 1.1% of 380,000 active; AID 624202; note: nearly all actives have a fitted effect of over 80% in size
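Compounds are tested at multiple concentrations on MCF7 BRCA1-luciferase reporter cells seeded at 2000 per well; after 48 h, a single luminescence end-point is taken and curves fitted to the normalized data.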
* hit, by the source's call; ? = inconclusive; nt = no result given. This is a sample that favours compounds with a hit; in the whole collection about 2.8% have one here. Calls come from the whole dose curve; as a rule, active = well fitted curve in the direction sought with a large enough effect; inconclusive = small, poorly fitted or top-dose-only effect, or another doubt; inactive = no such curve, though single readings can be large; an effect the other way counts as inactive or inconclusive. Potency is the fitted concentration of half-maximal effect.

SMILES | GLP1R inv ag | GLP-1R agonist | HEK293 tox | Mito fusion yeast | BRCA1 expr act
CCN(CC)CCNC(=O)c1ccc(NC(=O)Nc2cccc3ccccc23)cc1 | 10µM* | 14% | 7% | -4% | -25%
COc1ccc(NC(=O)C2Cc3ccccc3O/C2=N\O)cc1 (configuration not stated) | 32% | 19% | 2% | 6% | 10µM*
O=C1OC(C(=O)Nc2ccccc2)Cc2ccccc21 (configuration not stated) | 35% | 4% | 4% | 21% | 21%
CN[C@H]1CCc2cc(OC)c(OC)c(OC)c2-c2ccc(OC)c(=O)cc21 | 6% | 4% | -8% | nt | -36%
COc1ccc(NC(=O)Cn2c(=O)n(CCC(=O)NCc3ccccc3OC)c(=O)c3ccccc32)cc1Cl | 22% | -4% | 4% | nt | 8%
CCOC(=O)c1ccccc1NC(=O)n1ncc2cc(Cl)ccc21 | 10% | nt | -3% | nt | nt
Cc1ccc(S(=O)(=O)N2[C@@H](c3ccc(C(C)(C)C)cc3)C(C(=O)O)=CC[C@H]2c2ccc(C(C)C)cc2)cc1 | 3.2µM* | -3% | ? | nt | -51%
CN(C(=O)COC(=O)C12CC3CC(CC(Cl)(C3)C1)C2)C1(C#N)CCCCC1 | 13µM* | -5% | -36% | 8% | -31%
CCCCN(CC)CCCNC(=O)Nc1sc2nc3n(c(=O)c2c1C)CCC(C)CC3 (configuration not stated) | 10µM* | nt | -5% | nt | nt
O=C1CC(O)(c2ccccc2)C(c2ccccc2)=C1c1ccccc1 (configuration not stated) | 10µM* | -5% | -11% | ? | -34%
CCOCCCNC(=O)CN1CCN(Cc2ccccc2C)C1=O | -10% | -3% | -1% | -1% | 0%
Cc1ccc2oc(C(=O)Nc3ccc(S(=O)(=O)N4CCCC(C)C4)cc3)cc(=O)c2c1 (configuration not stated) | -7% | nt | -4% | nt | nt
Cc1cc(N/N=C/c2ccccc2)nc(N)n1 | 73% | 6% | -3% | -4% | 13µM*
Cc1cc(C)cc(NC(=O)c2cccc3c2C(=O)N(C2CCCCC2)C3)c1 | 9% | -5% | 9% | 10% | 1%
Cc1noc(C)c1C(=O)Nc1nc2ccccc2s1 | 41% | 10% | -1% | 8% | 6.3µM*
CCOc1ccc(NC(=O)CCNS(=O)(=O)c2ccc3c(c2)oc(=O)n3C)cc1 | 5% | -5% | 2% | 2% | 9%
Cc1cc(N2CCN(C(c3ccccc3)c3ccccc3)CC2)n2ncnc2n1 | 11µM* | 21% | -10% | -5% | -11%
CCOC(=O)N/N=C\c1ccccc1OC/C=C/c1ccccc1 | ? | 13% | -12% | 0% | 4µM*
CCN(CC)S(=O)(=O)c1cccc(C(=O)Nc2cccc(C)c2)c1 | ? | -1% | -20% | 0% | 11%
CCOC(=O)C1(CCOc2ccccc2)CCN(Cc2cccc(F)c2)CC1 | ? | -6% | -13% | -4% | -7%
O=C(COc1ccc2ccccc2c1)N1CCN(c2ccccc2)CC1 | -4% | -7% | -1% | 0% | 3%
Cc1ccc(OCc2nc3ccccc3n2Cc2ccccc2Cl)cc1 | 13µM* | -5% | -3% | nt | 0%
Cc1oncc1C(=O)Nc1ccc2ccccc2c1 | -4% | 5% | -3% | 5% | 91%
COc1cc(C)ccc1OCc1cc(C(=O)NC2CCOCC2)no1 | -6% | 8% | -20% | nt | ?
Cc1csc(SCC(=O)Nc2ccccc2)n1 | 10% | 14% | 7% | -4% | -1%
O=C(c1ccccc1)c1ccc2c(c1)OCCCO2 | ? | 17% | -7% | -1% | 1.4µM*
CCN(CC)S(=O)(=O)c1cccc(C(=O)Nc2cc(C)cc(C)c2)c1 | 2µM* | 4% | 10% | 1% | 41%
O=C(CCCc1ccccc1)c1ccc2c(c1)OCCO2 | ? | -17% | 2% | 2% | -78%
